Several values for one entry are separate records, joined by “and”; a condition that tells them apart may be missing. Identical values can stand only once.
Tests used:
[1] = molecular target: Fibroblast growth factor receptor 4 (Homo sapiens) (UniProt P22455); settings: at 1 µM;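 further: reported figure is the averaged percent inhibition of FGFR4, from the GSK PKIS kinase screening panel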
[2] = molecular target: Tyrosine-protein kinase Fgr (Homo sapiens) (UniProt P09769); settings: at 0.1 µM
[3] = molecular target: Tyrosine-protein kinase Fgr (Homo sapiens) (UniProt P09769); settings: at 1 µM
[4] = molecular target: Vascular endothelial growth factor receptor 1 (Homo sapiens) (UniProt P17948); settings: at 0.1 µM
[5] = molecular target: Vascular endothelial growth factor receptor 1 (Homo sapiens) (UniProt P17948); settings: at 1 µM
[6] = molecular target: Receptor-type tyrosine-protein kinase FLT3 (Homo sapiens) (UniProt P36888); settings: at 0.1 µM
[7] = molecular target: Receptor-type tyrosine-protein kinase FLT3 (Homo sapiens) (UniProt P36888); settings: at 1 µM
[8] = test system: T1, Receptor-type tyrosine-protein kinase FLT3 (Homo sapiens), P36888 [D835Y]; settings: at 0.1 µM
T1 sequence (whole entry): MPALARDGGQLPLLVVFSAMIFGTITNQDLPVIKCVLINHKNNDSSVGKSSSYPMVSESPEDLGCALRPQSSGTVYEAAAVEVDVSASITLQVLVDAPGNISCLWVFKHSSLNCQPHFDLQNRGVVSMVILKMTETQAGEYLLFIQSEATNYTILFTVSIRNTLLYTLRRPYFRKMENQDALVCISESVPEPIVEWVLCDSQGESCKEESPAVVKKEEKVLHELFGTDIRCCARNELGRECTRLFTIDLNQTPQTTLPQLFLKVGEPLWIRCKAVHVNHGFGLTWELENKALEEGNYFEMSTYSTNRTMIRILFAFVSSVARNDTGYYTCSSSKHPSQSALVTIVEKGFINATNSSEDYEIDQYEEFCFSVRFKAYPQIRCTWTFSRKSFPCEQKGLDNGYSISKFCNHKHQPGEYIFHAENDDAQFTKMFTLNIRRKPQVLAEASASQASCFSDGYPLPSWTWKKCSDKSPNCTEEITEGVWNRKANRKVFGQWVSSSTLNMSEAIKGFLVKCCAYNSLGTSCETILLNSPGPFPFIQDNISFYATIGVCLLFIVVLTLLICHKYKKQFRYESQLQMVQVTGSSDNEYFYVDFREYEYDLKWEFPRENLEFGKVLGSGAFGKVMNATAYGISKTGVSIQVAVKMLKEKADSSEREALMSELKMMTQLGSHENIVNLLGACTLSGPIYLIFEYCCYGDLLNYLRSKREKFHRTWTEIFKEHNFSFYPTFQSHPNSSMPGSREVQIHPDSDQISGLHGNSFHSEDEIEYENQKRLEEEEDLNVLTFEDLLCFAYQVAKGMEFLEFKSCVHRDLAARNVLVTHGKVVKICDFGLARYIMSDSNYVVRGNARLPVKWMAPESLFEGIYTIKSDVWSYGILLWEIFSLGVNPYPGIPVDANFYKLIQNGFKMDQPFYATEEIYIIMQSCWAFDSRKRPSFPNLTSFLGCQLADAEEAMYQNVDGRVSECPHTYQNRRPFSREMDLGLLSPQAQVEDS

[9] = molecular target: Non-receptor tyrosine-protein kinase TYK2 (Homo sapiens) (UniProt P29597); settings: at 1 µM;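 further: values are mean percent inhibition of TYK2 kinase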
[10] = molecular target: T2, Tyrosine-protein kinase receptor TYRO3 (Homo sapiens) (UniProt Q06418); settings: at 0.1 µM
T2 sequence (whole entry): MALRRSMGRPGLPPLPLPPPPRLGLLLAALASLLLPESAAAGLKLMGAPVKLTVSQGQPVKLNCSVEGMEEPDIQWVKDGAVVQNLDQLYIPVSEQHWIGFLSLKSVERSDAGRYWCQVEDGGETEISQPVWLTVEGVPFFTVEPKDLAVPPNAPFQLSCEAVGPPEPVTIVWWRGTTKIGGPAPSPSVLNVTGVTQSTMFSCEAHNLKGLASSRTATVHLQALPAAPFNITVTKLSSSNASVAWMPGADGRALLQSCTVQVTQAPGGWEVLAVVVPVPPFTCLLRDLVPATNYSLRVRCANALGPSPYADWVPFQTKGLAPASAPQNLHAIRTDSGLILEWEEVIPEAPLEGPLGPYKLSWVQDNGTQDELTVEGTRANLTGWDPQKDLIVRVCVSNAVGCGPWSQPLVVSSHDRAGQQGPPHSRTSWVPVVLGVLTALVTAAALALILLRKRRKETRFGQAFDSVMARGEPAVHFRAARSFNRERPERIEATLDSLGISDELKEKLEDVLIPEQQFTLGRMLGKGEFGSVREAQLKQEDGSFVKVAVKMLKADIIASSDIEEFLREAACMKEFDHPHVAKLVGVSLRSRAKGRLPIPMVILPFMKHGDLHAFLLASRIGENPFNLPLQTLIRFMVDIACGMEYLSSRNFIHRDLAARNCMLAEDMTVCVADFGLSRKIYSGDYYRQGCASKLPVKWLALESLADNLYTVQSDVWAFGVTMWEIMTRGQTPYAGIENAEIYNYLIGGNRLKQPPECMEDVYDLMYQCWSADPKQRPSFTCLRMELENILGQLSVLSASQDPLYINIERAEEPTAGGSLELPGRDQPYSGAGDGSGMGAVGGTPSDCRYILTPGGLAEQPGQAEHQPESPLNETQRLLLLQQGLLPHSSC

[11] = molecular target: T2, Tyrosine-protein kinase receptor TYRO3 (Homo sapiens); settings: at 1 µM
[12] = molecular target: Tyrosine-protein kinase Yes (Homo sapiens) (UniProt P07947); settings: at 0.1 µM
[13] = molecular target: Tyrosine-protein kinase Yes (Homo sapiens) (UniProt P07947); settings: at 1 µM
[14] = molecular target: T3, Tyrosine-protein kinase ZAP-70 (Homo sapiens) (UniProt P43403); settings: at 0.1 µM
T3 sequence (whole entry): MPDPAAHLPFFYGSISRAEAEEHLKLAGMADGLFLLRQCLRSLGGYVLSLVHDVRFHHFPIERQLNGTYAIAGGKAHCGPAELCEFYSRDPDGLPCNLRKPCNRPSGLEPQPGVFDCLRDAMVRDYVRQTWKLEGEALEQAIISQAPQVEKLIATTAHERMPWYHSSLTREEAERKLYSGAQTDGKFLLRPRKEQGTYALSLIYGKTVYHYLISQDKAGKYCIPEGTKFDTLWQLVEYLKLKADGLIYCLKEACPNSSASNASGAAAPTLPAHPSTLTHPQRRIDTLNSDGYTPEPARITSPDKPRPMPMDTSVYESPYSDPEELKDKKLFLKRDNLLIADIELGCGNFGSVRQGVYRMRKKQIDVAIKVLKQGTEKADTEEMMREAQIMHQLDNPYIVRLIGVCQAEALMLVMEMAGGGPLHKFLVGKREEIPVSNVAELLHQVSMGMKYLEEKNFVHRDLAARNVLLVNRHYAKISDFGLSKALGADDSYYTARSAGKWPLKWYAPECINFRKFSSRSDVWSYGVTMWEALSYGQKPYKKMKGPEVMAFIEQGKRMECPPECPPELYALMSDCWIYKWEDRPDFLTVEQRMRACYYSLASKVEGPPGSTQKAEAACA

[15] = molecular target: T3, Tyrosine-protein kinase ZAP-70 (Homo sapiens); settings: at 1 µM
[16] = molecular target: Serine/threonine-protein kinase B-raf (Homo sapiens) (UniProt P15056); settings: at 0.1 µM
[17] = molecular target: Serine/threonine-protein kinase B-raf (Homo sapiens) (UniProt P15056); settings: at 1 µM
[18] = test system: Serine/threonine-protein kinase B-raf (Homo sapiens), P15056 [V600E]; settings: at 0.1 µM
[19] = test system: Serine/threonine-protein kinase B-raf (Homo sapiens), P15056 [V600E]; settings: at 1 µM
[20] = molecular target: RAF proto-oncogene serine/threonine-protein kinase (Homo sapiens) (UniProt P04049); settings: at 0.1 µM;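 further: values are mean CRAF kinase inhibition from profiling of the GSK Published Kinase Inhibitor Set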
Sequence of RAF proto-oncogene serine/threonine-protein kinase (Homo sapiens) (P04049 whole entry): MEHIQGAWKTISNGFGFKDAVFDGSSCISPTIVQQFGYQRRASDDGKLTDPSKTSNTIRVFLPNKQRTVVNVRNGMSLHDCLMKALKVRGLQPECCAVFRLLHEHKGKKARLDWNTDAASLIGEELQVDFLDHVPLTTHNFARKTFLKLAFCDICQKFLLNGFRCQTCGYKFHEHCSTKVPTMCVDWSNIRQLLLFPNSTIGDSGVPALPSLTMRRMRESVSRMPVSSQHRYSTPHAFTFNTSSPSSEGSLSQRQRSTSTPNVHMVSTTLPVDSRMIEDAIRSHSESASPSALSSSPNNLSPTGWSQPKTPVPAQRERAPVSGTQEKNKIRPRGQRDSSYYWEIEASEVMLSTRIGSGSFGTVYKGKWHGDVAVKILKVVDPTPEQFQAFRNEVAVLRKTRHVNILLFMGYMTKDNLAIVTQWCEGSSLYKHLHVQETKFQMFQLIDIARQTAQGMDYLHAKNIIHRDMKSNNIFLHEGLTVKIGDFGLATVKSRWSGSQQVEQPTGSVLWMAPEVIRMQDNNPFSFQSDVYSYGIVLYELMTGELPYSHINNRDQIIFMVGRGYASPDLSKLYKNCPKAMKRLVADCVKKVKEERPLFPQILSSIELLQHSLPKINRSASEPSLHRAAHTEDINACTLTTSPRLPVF

Sequence of Tyrosine-protein kinase Fgr (Homo sapiens) (P09769 2-529 limits assumed): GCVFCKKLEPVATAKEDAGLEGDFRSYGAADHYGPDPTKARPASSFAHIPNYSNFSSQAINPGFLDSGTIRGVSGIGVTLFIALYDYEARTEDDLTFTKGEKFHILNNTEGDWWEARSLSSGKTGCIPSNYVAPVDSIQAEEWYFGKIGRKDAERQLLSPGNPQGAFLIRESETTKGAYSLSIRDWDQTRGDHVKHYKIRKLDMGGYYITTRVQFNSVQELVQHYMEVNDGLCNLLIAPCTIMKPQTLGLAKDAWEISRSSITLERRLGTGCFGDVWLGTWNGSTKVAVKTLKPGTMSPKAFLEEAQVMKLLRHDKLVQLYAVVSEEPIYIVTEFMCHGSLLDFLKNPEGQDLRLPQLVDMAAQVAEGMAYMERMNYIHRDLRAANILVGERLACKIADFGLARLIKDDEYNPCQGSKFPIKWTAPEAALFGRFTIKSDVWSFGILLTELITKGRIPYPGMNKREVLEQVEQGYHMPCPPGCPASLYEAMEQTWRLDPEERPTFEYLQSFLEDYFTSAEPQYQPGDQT
Sequence of Serine/threonine-protein kinase B-raf (Homo sapiens) (P15056 whole entry): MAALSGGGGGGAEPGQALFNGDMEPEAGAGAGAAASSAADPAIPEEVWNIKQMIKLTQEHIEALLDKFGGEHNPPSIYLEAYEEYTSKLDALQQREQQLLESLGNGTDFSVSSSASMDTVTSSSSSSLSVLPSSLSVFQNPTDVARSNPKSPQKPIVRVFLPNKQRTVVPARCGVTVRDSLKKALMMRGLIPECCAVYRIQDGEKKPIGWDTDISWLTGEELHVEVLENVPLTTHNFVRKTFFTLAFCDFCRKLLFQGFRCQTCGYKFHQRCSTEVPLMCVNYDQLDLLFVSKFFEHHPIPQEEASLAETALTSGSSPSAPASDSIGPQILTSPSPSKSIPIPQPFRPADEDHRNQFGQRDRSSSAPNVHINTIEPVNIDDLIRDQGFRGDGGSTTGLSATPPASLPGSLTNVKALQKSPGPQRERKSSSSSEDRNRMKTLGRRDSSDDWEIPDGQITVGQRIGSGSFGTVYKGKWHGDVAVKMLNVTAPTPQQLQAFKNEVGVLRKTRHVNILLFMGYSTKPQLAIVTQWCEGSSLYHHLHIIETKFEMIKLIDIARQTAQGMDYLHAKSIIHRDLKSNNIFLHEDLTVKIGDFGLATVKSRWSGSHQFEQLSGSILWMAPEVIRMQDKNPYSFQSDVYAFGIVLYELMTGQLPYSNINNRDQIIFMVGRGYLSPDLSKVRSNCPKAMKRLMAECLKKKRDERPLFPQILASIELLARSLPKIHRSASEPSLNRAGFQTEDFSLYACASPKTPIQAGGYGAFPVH
Sequence of Vascular endothelial growth factor receptor 1 (Homo sapiens) (P17948 whole entry): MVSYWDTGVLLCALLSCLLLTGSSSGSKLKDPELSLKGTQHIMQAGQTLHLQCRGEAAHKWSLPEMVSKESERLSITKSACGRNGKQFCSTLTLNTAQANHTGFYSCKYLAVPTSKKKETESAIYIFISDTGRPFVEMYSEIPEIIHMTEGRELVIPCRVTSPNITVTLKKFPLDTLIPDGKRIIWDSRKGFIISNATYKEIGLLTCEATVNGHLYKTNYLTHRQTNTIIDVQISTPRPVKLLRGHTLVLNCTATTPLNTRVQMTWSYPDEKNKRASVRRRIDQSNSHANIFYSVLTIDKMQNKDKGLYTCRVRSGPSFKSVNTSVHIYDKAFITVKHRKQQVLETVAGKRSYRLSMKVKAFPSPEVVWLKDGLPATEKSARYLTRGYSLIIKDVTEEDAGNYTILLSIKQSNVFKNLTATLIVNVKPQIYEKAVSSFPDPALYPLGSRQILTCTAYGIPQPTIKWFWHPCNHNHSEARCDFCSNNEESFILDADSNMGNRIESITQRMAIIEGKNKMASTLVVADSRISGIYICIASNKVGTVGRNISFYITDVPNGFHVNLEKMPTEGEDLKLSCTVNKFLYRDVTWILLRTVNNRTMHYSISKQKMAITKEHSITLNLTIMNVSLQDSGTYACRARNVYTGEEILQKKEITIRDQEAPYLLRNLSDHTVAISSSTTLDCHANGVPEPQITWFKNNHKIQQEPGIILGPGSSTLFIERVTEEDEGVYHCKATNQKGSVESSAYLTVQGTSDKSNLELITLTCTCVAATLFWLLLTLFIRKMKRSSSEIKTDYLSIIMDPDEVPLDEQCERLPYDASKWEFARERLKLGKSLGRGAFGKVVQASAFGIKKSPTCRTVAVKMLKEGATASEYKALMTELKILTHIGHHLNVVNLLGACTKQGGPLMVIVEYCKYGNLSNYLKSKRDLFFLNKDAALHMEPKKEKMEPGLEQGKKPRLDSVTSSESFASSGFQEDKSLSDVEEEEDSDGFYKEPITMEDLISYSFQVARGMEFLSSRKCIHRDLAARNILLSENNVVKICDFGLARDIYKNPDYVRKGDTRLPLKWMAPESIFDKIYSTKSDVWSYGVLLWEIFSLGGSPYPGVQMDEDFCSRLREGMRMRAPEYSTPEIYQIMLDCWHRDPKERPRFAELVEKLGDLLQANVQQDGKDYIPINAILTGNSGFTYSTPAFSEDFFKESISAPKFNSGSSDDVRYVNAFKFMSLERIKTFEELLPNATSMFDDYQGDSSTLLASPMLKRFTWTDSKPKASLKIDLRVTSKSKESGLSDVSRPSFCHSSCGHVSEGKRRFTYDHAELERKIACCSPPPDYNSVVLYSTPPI
Sequence of Non-receptor tyrosine-protein kinase TYK2 (Homo sapiens) (P29597 whole entry): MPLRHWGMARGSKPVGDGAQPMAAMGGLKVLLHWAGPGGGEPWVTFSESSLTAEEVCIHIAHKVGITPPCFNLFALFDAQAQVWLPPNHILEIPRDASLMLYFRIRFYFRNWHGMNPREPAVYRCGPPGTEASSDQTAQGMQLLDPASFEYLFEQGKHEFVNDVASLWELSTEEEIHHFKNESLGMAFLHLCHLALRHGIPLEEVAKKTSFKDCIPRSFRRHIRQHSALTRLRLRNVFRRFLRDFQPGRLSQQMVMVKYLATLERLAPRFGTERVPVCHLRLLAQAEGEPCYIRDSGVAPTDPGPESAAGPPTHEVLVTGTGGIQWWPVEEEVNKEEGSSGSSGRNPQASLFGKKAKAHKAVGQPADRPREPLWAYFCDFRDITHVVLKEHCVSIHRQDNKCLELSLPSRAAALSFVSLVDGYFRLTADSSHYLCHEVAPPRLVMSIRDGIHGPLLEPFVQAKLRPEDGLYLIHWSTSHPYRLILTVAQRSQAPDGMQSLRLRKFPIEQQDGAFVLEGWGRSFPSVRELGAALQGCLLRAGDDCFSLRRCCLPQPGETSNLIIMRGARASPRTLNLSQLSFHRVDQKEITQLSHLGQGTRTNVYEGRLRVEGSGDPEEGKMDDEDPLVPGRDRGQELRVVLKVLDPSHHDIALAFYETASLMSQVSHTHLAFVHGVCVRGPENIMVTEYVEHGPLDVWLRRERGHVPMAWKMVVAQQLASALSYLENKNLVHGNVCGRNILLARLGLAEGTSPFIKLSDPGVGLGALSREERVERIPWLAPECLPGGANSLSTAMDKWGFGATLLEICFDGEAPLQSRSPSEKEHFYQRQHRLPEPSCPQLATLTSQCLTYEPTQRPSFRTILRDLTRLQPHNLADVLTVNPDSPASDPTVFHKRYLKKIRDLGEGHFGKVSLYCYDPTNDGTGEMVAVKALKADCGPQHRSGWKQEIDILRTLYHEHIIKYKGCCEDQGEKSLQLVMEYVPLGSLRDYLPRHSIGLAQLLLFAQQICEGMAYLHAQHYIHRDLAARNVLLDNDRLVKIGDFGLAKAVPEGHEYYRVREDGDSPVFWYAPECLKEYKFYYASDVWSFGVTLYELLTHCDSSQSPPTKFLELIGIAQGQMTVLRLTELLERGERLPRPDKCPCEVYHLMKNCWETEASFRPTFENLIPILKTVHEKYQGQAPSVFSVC
Sequence of Serine/threonine-protein kinase B-raf (Homo sapiens), P15056 [V600E] (P15056 whole entry V600E): as the sequence (P15056 whole entry) above, with V600E counted along it
Sequence of Tyrosine-protein kinase Yes (Homo sapiens) (P07947 2-543 limits assumed): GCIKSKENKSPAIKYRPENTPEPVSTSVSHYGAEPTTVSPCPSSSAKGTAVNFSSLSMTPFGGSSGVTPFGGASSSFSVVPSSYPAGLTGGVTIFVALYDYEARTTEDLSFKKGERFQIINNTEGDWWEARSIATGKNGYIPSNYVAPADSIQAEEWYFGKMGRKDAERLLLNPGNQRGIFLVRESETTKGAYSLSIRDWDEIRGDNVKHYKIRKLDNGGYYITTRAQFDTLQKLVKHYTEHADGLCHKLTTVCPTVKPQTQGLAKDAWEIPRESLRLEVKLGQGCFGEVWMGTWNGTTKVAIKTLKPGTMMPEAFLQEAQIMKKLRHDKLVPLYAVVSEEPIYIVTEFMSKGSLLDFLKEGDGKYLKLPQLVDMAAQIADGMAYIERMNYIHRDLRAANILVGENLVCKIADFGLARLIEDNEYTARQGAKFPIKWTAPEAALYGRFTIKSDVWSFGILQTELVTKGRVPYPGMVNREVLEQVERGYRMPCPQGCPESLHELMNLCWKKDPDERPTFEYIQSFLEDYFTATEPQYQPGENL

| Structure (SMILES) | inhibition [1] | inhibition [2] | inhibition [3] | inhibition [4] | inhibition [5] | inhibition [6] | inhibition [7] | inhibition [8] | inhibition [9] | inhibition [10] | inhibition [11] | inhibition [12] | inhibition [13] | inhibition [14] | inhibition [15] | inhibition [16] | inhibition [17] | inhibition [18] | inhibition [19] | inhibition [20] |
| --- | --- | --- | --- | --- | --- | --- | --- | --- | --- | --- | --- | --- | --- | --- | --- | --- | --- | --- | --- | --- |
| CS(=O)(=O)CCNCc1ccoc1-c1ccc2ncnc(Nc3ccc(OCc4ccccc4)cc3)c2c1 | 1.85% | 2.61% | 12.6% | 2.35% | -0.36% | 1.82% | 6.53% | -4.02% | 0.15% | 0.96% | 3.68% | 4.12% | 21.9% | -0.82% | 2.26% | 1.03% | 1.49% | 1.75% | 1.31% | -1.29% |
| Cc1cc(O)cc(C)c1/C=C/c1cncc(C(N)=O)c1 | 0.95% | 5.81% | 38.1% | 1.23% | 4.11% | 1.9% | 2.11% | -5.07% | -0.58% | 2.41% | 6.32% | 6.53% | 32.2% | 2.11% | 2.46% | 4.77% | 11.2% | 3.8% | 8.78% | -1.23% |
| CNC(=O)c1sc(-n2cnc3cc(OC)c(OC)cc32)cc1OCc1ccccc1C(F)(F)F | 1.34% | 4.08% | 10.1% | 1.22% | 0.98% | 2.13% | 3.19% | -3.62% | -3.45% | 1.67% | 3.54% | 3.33% | 6.76% | -0.03% | -1.04% | 6.42% | 6.14% | 4.01% | 4.66% | 1.81% |
| CN1CCC(C(=O)Nc2n[nH]c3nc(-c4ccc(O)cc4)c(Br)cc23)CC1 | -2.79% and 2.44% | 4.74% and 1.32% | 4.79% and 3.79% | -0.55% and 2.25% | 1.75% and 2.84% | 1.75% and 4.1% | 5.59% and 2.93% | -2.26% and 1.33% | -0.92% and -0.98% | 2.21% and 0.67% | 7.08% and 4.86% | 4% and 0.88% | 10.6% and 3.33% | -0.14% and 0.65% | 2.21% and 2.11% | 9.05% and 4.77% | 16% and 14.5% | 9.4% and 4.5% | 13.8% and 8.76% | 13% and -0.38% |
| CN1CCC(n2cnc(-c3ccc(F)cc3)c2-c2ccnc(NCCO)n2)CC1 | 0.38% | 5.33% | 2.78% | 1.32% | 3.27% | 1.5% | 5.56% | -2.58% | -4.71% | 3.69% | 5.81% | 2.55% | 8.81% | 2.9% | -0.3% | 5.28% | 8.68% | 4.16% | 8.41% | -1.57% |
| COc1ccccc1-c1cc(/C=C2\C(=O)Nc3ncc(Br)cc32)cc(Br)c1O | 1.97% | 2.7% | 11.6% | 3.32% | 4.73% | 4.36% | 6.62% | -5.55% | -1.22% | 7.47% | 3.41% | -0.07% | 12.9% | 2.43% | 6.67% | 6.58% | 10.5% | 7.25% | 8.04% | -0.19% |
| CCOc1ccc2c(-c3ccnc(Nc4cc(OC)cc(C(F)(F)F)c4)n3)cnn2n1 | 3.56% | 1.32% | 9.11% | 1.04% | 5.65% | 2.11% | 15.1% | 2.53% | 1.53% | 1.46% | 4.4% | 2.04% | 6.75% | 0.43% | 3.29% | 0.89% | 1.03% | 0.43% | 1.03% | -4.87% |
| NC(=O)c1ccc2c(-c3ccnc(NCCCO)n3)c(-c3ccc(F)cc3)nn2c1 | 1.22% | 3.07% | 12.1% | 3.74% | 3.53% | 4.12% | 5.06% | 2.33% | -5.12% | 3.03% | 3.98% | 2.77% | 10.9% | 1.7% | 1.63% | 10.9% | 22.2% | 9.67% | 19.7% | -3.29% |
| CNC(=O)c1cncc(/C=C/c2ccccc2C)c1 | -0.62% | 5.41% | 9.23% | 1.31% | 0.49% | 1.85% | 1.3% | -2.2% | -3.23% | 3.13% | 3.96% | 4.29% | 9.93% | 1.58% | 2.36% | 6.43% | 7.91% | 6.48% | 6.88% | 5.82% |
| O=C1Nc2ccccc2/C1=C1\CCc2cc(O)ccc21 | 3.99% | 2.44% | 15.4% | 12.7% | 25.7% | 40.7% | 85.5% | 27.1% | 6.88% | 4.69% | 18.8% | 3.94% | 13.6% | 3.48% | 7.74% | 6.96% | 9.83% | 8.49% | 8.96% | 0.39% |
| CCn1c(-c2nonc2N)nc2cncc(C(=O)NCCNC)c21 | 1.09% | 1.3% | 4.66% | 2.02% | 3.5% | 0.34% | 4.29% | -3.83% | -3.99% | 3.7% | 5.41% | 2.4% | 5.52% | 0.59% | 1.01% | 7.93% | 7.26% | 4.48% | 4.42% | 2.61% |
| Cc1cc(O)cc(C)c1/C=C/c1cncc(C(=O)OC(C)(C)C)c1 | 2.64% | 8.01% | 34% | 2.02% | 2.37% | 2.32% | 1.9% | -1.99% | -2.24% | 3.2% | 4.32% | 5.5% | 31.1% | 1.34% | 1.02% | 4.14% | 7.71% | 3.83% | 6.09% | 3.1% |
| Nc1nccc(-c2c(-c3ccc(F)cc3)ncn2C2CCNCC2)n1 | -0.1% and 1.64% | -0.15% and 1.9% | 4.65% and 8.7% | -0.52% and 1.63% | -0.59% and 2.14% | -1.21% and 1.71% | -2.93% and 1.86% | -8.75% and 1.68% | 2.68% and 1.47% | -2.12% and 1.7% | 1.14% and -0.71% | -1.29% and 0.36% | 11.9% and 16.2% | 1.4% and 0.85% | -2.69% and 1.59% | -2.89% and 1.95% | -0.2% and 7.76% | -4.19% and 1.23% | 0.9% and 7.41% | -3.57% and -1.58% |
